# Measurements reported in PubChem BioAssay (NCATS).
# Inconclusive results are not listed. Calls of active or inactive are those of the source. The call rests on the fitted dose curve; in most records, active means well fitted cell-killing curve with a large enough effect; inconclusive means small, poorly fitted or top-dose-only effect; inactive means flat fitted curve, though single readings scatter.
# Assay: qHTS of pediatric cancer cell lines to identify multiple opportunities for drug repurposing: Primary screen for U-2 OS cells (AID 1347096); further: nearly all actives have a fitted effect of over 50% in size
# Settings: U-2 OS viability, CellTiter-Glo luminescence, 48 h; series mostly up to 46 µM; activity change, negative = cytotoxic: at the top concentration
# From the text: Drug repurposing or repositioning has been offered as a strategy for drug development in oncology programs. This approach has special potential for childhood cancers and other rare or orphan diseases, where the expected return on new drug development has been a disincentive to pharmaceuticals.
# In this project we exploit the poly-pharmacology of drugs to discover new indications via phenotypic screening of a panel of 19 well-characterized cell lines derived from solid tumors seen in children and adolescents. The goal is to identify approved drugs with previously unrecognized anticancer properties that has the potential to reveal new mechanisms and biological processes involved in carcinogenesis or drug resistance. We employed a titration-based paradigm (quantitative high-throughput screening or qHTS), where all compounds were tested at multiple concentrations for their effect on cell viability. Concentration-response curves (CRCs) were derived directly from the primary screen, and both potency and efficacy values were used to identify compounds with robust bioactivity profiles. We screened the NIH Chemical Genomics Center (NCGC) Pharmaceutical Collection (NPC) and Mechanism Interrogation Plate (MIPE) small molecule collections of approved and investigational compounds against these cell lines; and measured metabolically active cells after 48 hours of compound treatment as a proxy for cell viability.
# Assay Submitter: Nathalia J. Martinez, National Center for Advancing Translational Sciences, National Institutes of Health, Rockville, MD, USA; email: natalia.martinez@nih.gov
# [1] Shen, M et al. Quantitative high-throughput phenotypic screening of pediatric cancer cell lines identifies multiple opportunities for drug repurposing. Oncotarget 2017 Dec 19;9(4):4758-4772. PMID 29435139.
# The cells were obtained from University of North Carolina (UNC), Pediatric Preclinical Testing Program (PPT), and Coriell Institute (CI).
# qHTS cell viability assay:
# Cells were assayed in growth media at a density of 500-1,000 cells/well. Five microliters of cells were dispensed into 1,536-well, white, solid-bottom, TC-treated plates (Greiner Bio One) using a multidrop dispenser and incubated at 37 degrees C, 5% CO2, under a humidified atmosphere for 5 hours. Twenty-three nanoliters of compounds and controls (neutral control DMSO or positive control bortezomib at final concentration of 2.3 µM) were subsequently transferred by Kalypsys pintool. For primary screens, the MIPE collection was tested at 11-point dilutions (final concentrations range from 0.78 nM to 46 µM) and the NPC collection at 8-point dilutions (final concentrations range from 0.59 nM to 46 µM). Compounds tested in follow-up screens were assayed at 11-point dilutions. Cells were incubated for 48 hours, followed by addition of 3 µL of CellTiter-Glo (Promega). After a 15 min incubation at room temperature, samples were analyzed for luminescence intensity using a ViewLux High-throughput CCD imager equipped with clear filters.
# Potency means the concentration at half of the fitted maximal effect.
Compound,Potency,"activity change, negative = cytotoxic"
CC1(C)CCC(c2ccc(Cl)cc2)=C(CN2CCN(c3ccc(C(=O)NS(=O)(=O)c4ccc(N[C@H](CCN5CCOCC5)CSc5ccccc5)c(S(=O)(=O)C(F)(F)F)c4)cc3)CC2)C1,7.43 µM (active),–
CN(C1CCc2c(c3ccccc3n2CC(=O)O)C1)S(=O)(=O)c1ccc(F)cc1 (stereo not given),–,-10.3% (inactive)
CC(=O)OCCN1C(=O)c2c(C)nc3ccc(S(=O)(=O)N4CCOCC4)cc3c2C1=O,–,8.59% (inactive)
COc1cc(Nc2ncc(F)c(Nc3ccc4c(n3)N(COP(=O)(O)O)C(=O)C(C)(C)O4)n2)cc(OC)c1OC,4.69 µM (active),–
Nc1nc(-c2nn(Cc3ccccc3F)c3ncccc23)nc(N)c1N1CCOCC1,–,-1.85% (inactive)
C=CC(=O)Nc1cc2c(Nc3ccc(F)c(Cl)c3)ncnc2cc1OCCCN1CCOCC1,7.43 µM (active),–
Cc1ccc(S(=O)(=O)Nc2cc(Cl)ccc2C(=O)Nc2nc(-c3ccccc3)cs2)cc1,–,2.09% (inactive)
N#CCNC(=O)c1ccc(-c2ccnc(Nc3ccc(N4CCOCC4)cc3)n2)cc1,–,-0.194% (inactive)
O=C(NCCCNc1nc(Nc2cccc(NC(=O)N3CCCC3)c2)ncc1I)c1cccs1,–,-5.11% (inactive)
CCn1cc(-c2ccnc3[nH]c(-c4cccc(CN(C)C)c4)cc23)c(-c2ccc(NC(=O)N(C)C)cc2)n1,18.7 µM (active),–
COc1ccc(C=Cc2cc(OC)c(OC)c(OC)c2)cc1O,–,-43.6% (inactive)
CCCNC(=O)Nc1ccc(Oc2ncnc3cc(OC)c(OC)cc23)cc1Cl,–,-3.76% (inactive)
COc1cc2ncn(-c3cc(OCc4ccccc4C(F)(F)F)c(C(N)=O)s3)c2cc1OC,23.5 µM (active),–
COc1ccc2c(OCc3nnc4ccc(-c5ccccc5)nn34)ccnc2c1,–,11.8% (inactive)
CC(C)c1nn(-c2c(Cl)cccc2Cl)c2nc(Cc3ccc(OCCO)cc3)[nH]c(=O)c12,–,6.77% (inactive)
Clc1ccc2ncc(-c3cccc(NC4CNC4)n3)n2c1,–,6.71% (inactive)
C#Cc1cccc(Nc2ncnc3cc(OC)c(OCCCCCCC(=O)NO)cc23)c1,1.48 µM (active),–
CC(=O)SC[C@@H](C)C(=O)N1CCC[C@H]1C(=O)N[C@@H](Cc1ccccc1)C(=O)O,–,9.71% (inactive)
CC(C)(C)c1cc(NC(=O)Nc2ccc(-c3cn4c(n3)sc3cc(OCCN5CCOCC5)ccc34)cc2)no1,–,-16.8% (inactive)
Cn1c(CNc2ccc(C(=N)N)cc2)nc2cc(C(=O)N(CCC(=O)O)c3ccccn3)ccc21,–,18.2% [at 16.1 µM] (inactive)

Compound,Potency,"activity change, negative = cytotoxic"
Cc1cc(N2CCOCC2)cc2[nH]c(-c3c(NC[C@@H](O)c4cccc(Cl)c4)cc[nH]c3=O)nc12,18.7 µM (active),–
CNc1nccc(-c2cccnc2Oc2cc(C(=O)Nc3cccc(C(F)(F)F)c3)ccc2C)n1,11.8 µM (active),–
O=C(CCCCCCC(=O)Nc1ccc([C@H]2O[C@@H](CSc3nc(-c4ccccc4)c(-c4ccccc4)o3)C[C@@H](c3ccc(CO)cc3)O2)cc1)NO,–,15.9% (inactive)
COC(=O)C[C@](O)(CCCC(C)(C)O)C(=O)O[C@@H]1C(OC)=C[C@]23CCCN2CCc2cc4c(cc2[C@H]13)OCO4,–,19.7% (inactive)
Cc1c(C)n(Cc2ccc(-c3ccccc3C(=O)O)cc2)c2ccc(C(=O)N[C@@H](C)c3ccc([N+](=O)[O-])cc3)cc12,–,-15.3% (inactive)
COC(=O)Nc1nc2ccc(C(=O)c3ccc(F)cc3)cc2[nH]1,–,-18.7% (inactive)
O=C(Cc1ccc(-c2ccc(OCCN3CCOCC3)cc2)cn1)NCc1ccccc1,3.72 µM (active),–
C=CC(=O)Nc1cccc(Oc2nc(Nc3ccc(N4CCN(C)CC4)cc3)ncc2Cl)c1,4.69 µM (active),–
CCN(CC)CCNC(=O)c1ccc2nc(-c3ccccc3)c(-c3ccc(CN4CCC(n5c(=O)[nH]c6ccccc65)CC4)cc3)nc2c1,3.72 µM (active),–
O=C(Nc1ncc(-c2cc(C(F)F)nn2-c2c(Cl)cccc2Cl)s1)C1CC1,1.87 µM (active),–
COc1ccc(CC2c3cc(OC)c(OC)cc3CC[N+]2(C)CCC(=O)OCCCCCOC(=O)CC[N+]2(C)CCc3cc(OC)c(OC)cc3C2Cc2ccc(OC)c(OC)c2)cc1OC (stereo not given),–,3.34% [at 9.22 µM] (inactive)
COc1cc(C)c(Sc2cnc(NC(=O)c3ccc(CNC(C)C(C)C)cc3)s2)cc1C(=O)N1CCN(C(C)=O)CC1 (stereo not given),–,3.89% (inactive)
CC(=O)Nc1sc2c(c1-c1nc3ccccc3s1)CNC2,–,-19.8% (inactive)
COc1cc(C(=O)N2CCC(N3CCN(C)CC3)CC2)ccc1Nc1ncc2c(n1)N(C)c1ccccc1C(=O)N2C,–,0.601% (inactive)
O=C(C=Cc1cccnc1)NCCCCC1CCN(C(=O)c2ccccc2)CC1,0.118 µM (active),–
COc1cc(OC2CCN(C)CC2)ccc1Nc1ncc2c(n1)n(C1CCCC1)c(=O)n2C,23.5 µM (active),–
Cc1cc(Nc2cc(N3CCN(C)CC3)nc(Sc3ccc(NC(=O)C4CC4)cc3)n2)n[nH]1,–,15.8% (inactive)
C=CC(=O)Nc1cccc(Oc2nc(Nc3ccc(N4CCN(C)CC4)cc3OC)ncc2Cl)c1,23.5 µM (active),–
C=C1C(=CC=C2CCC[C@]3(C)[C@@H]([C@H](C)C=C[C@H](C)C(C)C)CC[C@@H]23)C[C@@H](O)C[C@@H]1O,3.72 µM (active),–
O=C(O)[C@H](Cc1c[nH]c2ccccc12)N1C(=O)c2ccccc2C1=O,–,17.5% [at 92.7 µM] (inactive)
